# This is a sample that favours compounds with a hit; in the whole collection about 6.1% have one here.
# D1 agonist: Allosteric Agonists of the Human D1 Dopamine Receptor: qHTS | HEK293 T-REx D1 cells, calcium flux, agonist mode | D(1A) dopamine receptor (Homo sapiens), P21728 | activation, % at 2 µM | hit rate 1% among 360,000; in the data active = activation above about 30%; also: 0% is about no effect
# Target sequence (P21728 whole entry, looked up): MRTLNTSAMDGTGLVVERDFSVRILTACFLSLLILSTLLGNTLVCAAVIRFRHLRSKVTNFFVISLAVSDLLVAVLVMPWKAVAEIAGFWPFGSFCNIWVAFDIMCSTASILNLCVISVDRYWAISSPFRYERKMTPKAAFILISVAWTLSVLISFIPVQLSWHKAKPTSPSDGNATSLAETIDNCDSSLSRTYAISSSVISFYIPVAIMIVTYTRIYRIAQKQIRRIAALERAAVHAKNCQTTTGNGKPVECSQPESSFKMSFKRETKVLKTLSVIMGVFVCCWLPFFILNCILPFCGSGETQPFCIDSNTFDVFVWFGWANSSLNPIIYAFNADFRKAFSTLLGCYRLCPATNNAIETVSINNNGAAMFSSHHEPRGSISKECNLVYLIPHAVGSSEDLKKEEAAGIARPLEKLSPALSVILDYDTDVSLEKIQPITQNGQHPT
#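 Inducible HEK293 T-REx D1 cells, force-coupled to calcium signalling, were plated at 4000 cells/well with tetracycline and held overnight at 30 C. After no-wash calcium dye loading, compound-evoked calcium rise over 180 s flagged agonists.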
# D1 antag: Antagonist of Human D 1 Dopamine Receptor: qHTS | HEK293 TREx D1 cells, calcium flux, dopamine EC80; stronger effect = lower value | hit rate 3.2% among 360,000 | D(1A) dopamine receptor (Homo sapiens), P21728 | activity change, negative = inhibition, % at 10 µM | AID 504652, 2011; in the data active = activity change below about -30%; also: % is scaled to controls: 0 for no effect and ±100 for the full control effect
#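 After overnight tetracycline induction at 30 C, force-coupled D1 HEK293 cells took up a no-wash calcium dye at room temperature. Compounds were added and monitored 180 s, and the response to EC80 dopamine was then recorded.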
# D1 potentiator: Potentiators of Human D1 Dopamine Receptor: qHTS; D(1A) dopamine receptor (Homo sapiens), P21728; HEK293 TREx D1 cells, calcium flux, dopamine EC20 potentiation; potentiation, % at 10 µM; hit rate 0.036% among 360,000; in the data active = potentiation above about 30%; also: 0% is about no effect
# D3 ag: qHTS of D3 Dopamine Receptor Agonist: qHTS | D3R DiscoveRx beta-arrestin cells, luminescence, 90 min | AID 652048, 2013 | hit rate 0.58% among 410,000 | max activation, %; in the data active = max activation above about 30%; also: 0% is about no effect
#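 Agonist-mode cell screen: cells plated at 1500/well and incubated overnight at 37 °C, then exposed to library compounds for 90 min at 37 °C. Detection reagent was added for 30–60 min at room temperature, and luminescence was read.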
# DRD3 antagonist: qHTS of D3 Dopamine Receptor Antagonist: qHTS. D(3) dopamine receptor (Homo sapiens), P35462. D3R cells, DiscoveRx beta-arrestin luminescence, antagonist mode; stronger effect = lower value. max response, negative = inhibition, %. hit rate 2.5% among 360,000. AID 652054, 2013; in the data active = max response below about -50%; inconclusive = no clear call, values can overlap the other calls; also: % is scaled to controls: 0 for no effect and ±100 for the full control effect
#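 Cells expressing the human receptor were seeded at 1500 cells/well, incubated overnight at 37 degrees C in 5% CO2, then exposed to library compounds with dopamine controls for 90 minutes at 37 degrees C before luminescent detection.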
# The depositor's hits bear a star; ? = inconclusive; · = not tested or not shown; ! = not active in a repeat.
SMILES,D1 agonist,D1 antag,D1 potentiator,D3 ag,DRD3 antagonist
CCN(CC)S(=O)(=O)c1cccc(NC(=O)c2ccc(C#N)cc2)c1,9,7,-8,-8,-25
COc1ccc(C(=O)Nc2n[nH]c(-c3ccncc3)n2)cc1,4,-47*,-3,-16,17
Cc1ccc(S(=O)(=O)NCCCN2CCCC2)cc1,1,5,2,-17,-53*
CCOc1ccc(-c2nc(CSCC(=O)NCc3ccc(Cl)cc3)c(C)o2)cc1,11,1,1,32*,·
Cn1c(=O)n(C)c2cc([N+](=O)[O-])c(N3CCN(C(=O)c4ccc(F)cc4)CC3)cc21,3,-1,-3,1,6
Cc1ccc(C(=O)C2CCN(S(=O)(=O)c3ccc(C(=O)O)cc3)CC2)cc1,2,1,-3,10,7
COc1ccc(NS(=O)(=O)c2cc3c(cc2C)NC(=O)CO3)c(OC)c1,5,-58*!,-10,-3,8
CCOc1ccccc1OCCC(=O)OCC(=O)Nc1c(C)nn(-c2ccccc2)c1C,1,-3,5,-9,0
N#Cc1cc(C(=O)c2ccccc2O)cn(-c2nccs2)c1=O,553*,44,18,1,1
CCCCCN(C(=O)CCC(=O)OCC(=O)c1c(C)cc(C)cc1C)c1c(N)n(CCCC)c(=O)[nH]c1=O,1,-11,0,4,7
O=C(c1ccccc1)c1ccc(OCCOCCN2CCN(Cc3ccccc3)CC2)cc1,29,-33*,-10,-16,?
O=C(Nc1ccc(Cl)cc1)c1ccc2sc([C@@H]3O[C@H](CO)[C@@H](O)[C@H]3O)nc2c1,·,·,·,-14,-20
O=C(Nc1ccccc1)OCCN1CCN(Cc2ccccc2)CCC1=O,-1,37,-7,-2,26
Nc1nc(-c2ccccc2)c(-c2ccc([N+](=O)[O-])cc2)s1,71*,-4,-4,7,19
COC(=O)Cn1c(CN2CCC(Cc3ccccc3)CC2)nc2c1c(=O)n(C)c(=O)n2C,17,-36*,-7,-2,11
Cc1cc(C)cc(C(=O)N(NC(=O)Nc2ccc(Cl)cc2)C(C)(C)C)c1,26,-30*,-5,-4,4
Cc1ccccc1CNC(=O)c1ccccc1N,1,-7,-4,30*,-8
COC1=C(OC)C(=O)C(C/C=C(\C)CC/C=C(\C)CC/C=C(\C)CC/C=C(\C)CC/C=C(\C)CC/C=C(\C)CC/C=C(\C)CC/C=C(\C)CC/C=C(\C)CCC=C(C)C)=C(C)C1=O,·,·,·,10,·
CCOC(=O)c1nn(-c2ccc(C)cc2)c(=O)cc1OCC(=O)Nc1cccc(OC)c1,4,-58*,-6,-8,-10
COc1cc(C2/C(=C(\O)c3ccc4c(c3)OCCO4)C(=O)C(=O)N2Cc2ccco2)cc(OC)c1OC (centres undefined),1,-33*,-8,-4,0
CC1CN(CCOCCOc2ccccc2-c2ccccc2)CC(C)O1 (centres undefined),1,0,1,-20,-21
COC(=O)c1ccc(Cn2nnc3sc4c(c3c2=O)CCCC4)cc1,-1,1,-2,1,·
Cc1[nH]c2ccccc2c1CCNC(=O)c1ccc2c(c1[N+](=O)[O-])C(=O)c1ccccc1C2=O,4,1,-4,-16,-85*
O=C(Nc1nc(-c2ccccc2Cl)cs1)c1cccnc1,4,-41*,-4,12,26
Cc1ccccc1NS(=O)(=O)c1cccc2nonc12,0,2,-2,-9,-24
SMILES,D1 agonist,D1 antag,D1 potentiator,D3 ag,DRD3 antagonist
Cc1nnc(SCC(=O)NC2(C#N)CCCCC2)n1N,·,·,·,-4,-4
O=Cc1cc([N+](=O)[O-])ccc1N1CCOCC1,2,-39*,14,0,13
Cc1ccc(C)c(S(=O)(=O)Nc2cc(SCC(=O)O)c(O)c3ccccc23)c1,5,26,-2,-8,?
Cc1cc(NC(=O)CSc2ccc3nnc(-c4ccccn4)n3n2)no1,3,-32*,-11,-2,3
Cc1ccc(S(=O)(=O)n2c3ccc(F)cc3c3nc(C)sc32)cc1,2,-31*,-4,·,·
O=C(Nc1cccc(CNCCc2c[nH]c3ccccc23)c1)c1ccccc1Cl,32*,-41*,-7,-13,-96*

# Screening results: PubChem BioAssay, National Center for Advancing Translational Sciences (NCATS)
